An excerpt weighted towards active compounds, which were near 2.4% of everything screened.
STAT3 inh-1: STAT3 signaling inhibition; U3A cells, IL-6 STAT3-luciferase reporter, luminescence; host cell line lacks STAT1; inhibition, % at 5.5 µM; hit rate 0.89% among 190,000;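 active means inhibition above the mean inhibition across all screened compounds plus 3 SD, cut at about 44% in these data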;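 further: 0% = DMSO only wells and 100% = 100 µM nifuroxazide control wells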
TRAIL sens C8: caspase-8 TRAIL sensitization | NB7+C8 cells + TRAIL, ATPlite viability luminescence | inhibition (viability loss, TRAIL sensitization), % at 10 µM | hit rate 1% among 360,000 | AID 624354;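 active means compounds causing at least 50% loss of cell viability in the single-dose screen, relative to plate controls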
STAT1 inh: inhibitors of IFN-gamma induced STAT1 signaling | NIH 3T3 STAT1-luciferase reporter, luminescence | inhibition, % at 5.5 µM | AID 920 | hit rate 0.35% among 200,000;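 active means inhibition above a set limit, the mean inhibition across all tested compounds plus 3 SD, cut at about 34% in these data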;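 further: 0% = IFN-gamma with DMSO and 100% = IFN-gamma with 300 µM nifuroxazide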
PPC-1+TRAIL kill: compounds killing PPC-1 cancer cells with TRAIL present (potentiator screen, no TRAIL-free arm) | AID 1443 | cell killing (% activity), % at 4 µM or 5 µM | PPC-1 cells + TRAIL, ATPLite viability luminescence | hit rate 0.41% among 220,000;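 active means cell killing above 50% in the first pass at 4 µM, then a duplicate retest at 5 µM averaging 50% or more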;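 further: plate controls were cells with TRAIL plus DMSO for no effect and medium-only wells lacking cells for full effect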
HSF1 inh: HSF1 inhibition; NIH3T3-HGL HSE-luciferase, MG132-induced, luminescence 8 h; hits give low values; activity change, negative = inhibition, % at 7.5 µM (by protocol); hit rate 0.77% among 300,000;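 active means more than half of replicate wells show activity change below -50%, luminescence cut by over half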;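 further: luciferase reports HSF-1 transcriptional activity via heat shock element; 0% = median of DMSO wells and -100% = zero luminescence signal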
HSP90 inh: inhibitors of HSP90 luciferase refolding in rabbit reticulocyte lysate | luciferase refolding luminescence, 3 h | inhibition, % at 5.6 µM | hit rate 0.91% among 290,000;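 active means inhibition above the screen-wide mean plus 3 SD, computed separately per campaign, cut at about 16% in these data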;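 further: 0% = DMSO wells and 100% = 60 µM geldanamycin wells; inhibitors lower the luminescence because luciferase stays unfolded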
STAT3 inh-2: confirmation of STAT3 signaling inhibitors; shares compounds with STAT3 inh-1; U3A cells, IL-6 STAT3 luciferase reporter, luminescence; cell line lacks STAT1; inhibition, % at 5.7 µM; hit rate 45% among 1,200; AID 1265;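 active means inhibition above the hit cutoff computed for the primary STAT3 screen, cut at about 44% in these data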;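 further: 0% = IL-6 plus DMSO and 100% = IL-6 plus nifuroxazide control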
NFkB inh STAT3ct: inhibits NF-kappaB, counter-screen to STAT3 inhibitors | inhibition, % at 5.7 µM | HEK293T NF-kB luciferase reporter, TNF-alpha induced | AID 1308 | hit rate 36% among 1,200 | shares compounds with STAT3 inh-1;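 active means inhibition above the mean of solvent-only control wells plus 3 SD, cutoff set per campaign, cut at about 13% in these data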;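 further: 0% = TNF-alpha with DMSO and 100% = TNF-alpha with MG high control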
STAT1 inh STAT3c: STAT1 inhibition in STAT3 inhibitor counter-screen; shares compounds with STAT3 inh-1; inhibition, % at 5.7 µM; NIH 3T3 STAT1-luciferase reporter, IFN-gamma induced, luminescence; AID 1317; hit rate 27% among 1,200;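 active means inhibition above the mean plus 3 SD of solvent-only control wells, limit set per screening run, cut at about 16% in these data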;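 further: 0% = DMSO with IFN-gamma and 100% = nifuroxazide control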
HSP90 confirm: HSP90 inhibition, confirmation assay; shares compounds with HSP90 inh; rabbit reticulocyte lysate, luciferase refolding luminescence, 3 h; inhibition, % at 5.9 µM; hit rate 64% among 2,300; AID 1846; in the data active means inhibition above about 18%;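 further: 0% = vehicle wells and 100% = reference inhibitor wells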
luciferase ctr: firefly luciferase inhibition, HSP90 counter-screen | shares compounds with HSP90 inh | purified native firefly luciferase, luminescence | inhibition, % at 5.9 µM | hit rate 48% among 2,300 | AID 1847;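 active means inhibition above the mean inhibition of all tested sample wells plus 3 SD, cut at about 10% in these data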;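 further: 0% = DMSO with luciferase and 100% = wells lacking luciferase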
Target sequence (P08659 whole entry, looked up): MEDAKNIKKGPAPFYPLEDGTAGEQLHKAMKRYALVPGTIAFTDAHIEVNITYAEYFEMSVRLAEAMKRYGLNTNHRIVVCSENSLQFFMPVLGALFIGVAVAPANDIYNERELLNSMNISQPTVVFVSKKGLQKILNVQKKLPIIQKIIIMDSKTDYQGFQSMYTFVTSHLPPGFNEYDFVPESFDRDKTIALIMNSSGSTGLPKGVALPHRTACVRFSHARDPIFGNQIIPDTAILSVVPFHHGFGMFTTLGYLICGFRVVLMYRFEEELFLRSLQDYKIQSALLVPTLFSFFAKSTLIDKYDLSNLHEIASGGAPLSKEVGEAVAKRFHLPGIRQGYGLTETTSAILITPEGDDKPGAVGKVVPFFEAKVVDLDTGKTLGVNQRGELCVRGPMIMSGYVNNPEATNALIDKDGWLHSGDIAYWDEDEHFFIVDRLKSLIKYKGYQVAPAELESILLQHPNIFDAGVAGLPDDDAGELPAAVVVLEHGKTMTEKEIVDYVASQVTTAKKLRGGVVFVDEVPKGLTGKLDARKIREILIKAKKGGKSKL
The depositor's hits bear a star; . = no result shown.

SMILES | STAT3 inh-1 | TRAIL sens C8 | STAT1 inh | PPC-1+TRAIL kill | HSF1 inh | HSP90 inh | STAT3 inh-2 | NFkB inh STAT3ct | STAT1 inh STAT3c | HSP90 confirm | luciferase ctr
O=C(c1cccn2c(=O)c3cc(Br)ccc3nc12)N1CCN(c2ccccn2)CC1 | -3.4 | -10.5 | 4.5 | 8.0 | . | -2.2 | . | . | . | . | .
O=C(NCCOc1ccccc1)c1ccc2c(c1)OCO2 | 76.3* | 24.1 | 19.4 | 27.0 | -8.1 | 47.5* | 39.1 | 26.1* | -20.5 | 70.6* | 66.9*
C=CCn1c(C)cc(C(=O)COC(=O)CNC(=O)c2ccccc2)c1C | 46.4* | 0.0 | 31.0 | 1.0 | -81.6* | 17.4* | -25.6 | -0.2 | -68.3 | 5.5 | 29.4*
Cc1cc(C(=O)COC(=O)c2n[nH]c3ccccc23)c(C)n1CC1CCCO1 (stereo not given) | 64.4* | 71.8* | 0.8 | 4.0 | -80.5* | 51.5* | 19.5 | -4.6 | -70.3 | 55.2* | 54.3*
CN=C1S/C(=C\c2cc(C)n(-c3ccccc3F)c2C)C(=O)N1C | 56.3* | 54.7* | -0.2 | 40.5 | -81.9* | 49.4* | 21.7 | -23.7 | -97.7 | 65.2* | 62.6*
N/C(=N\N=C\c1ccc2c(c1)OCO2)c1nonc1N | 54.2* | 40.3 | -33.9 | 18.8 | 39.1 | 20.6* | 32.9 | -13.8 | -98.4 | 53.7* | 37.1*
Clc1ccc(-c2nnc(NC3=NCCCCC3)o2)cc1 | 79.9* | 47.4 | 25.7 | 48.1 | -22.1 | 45.2* | 47.7* | 19.2* | -47.8 | 71.2* | 67.9*
O=C(O)COc1ccc(NC(=O)c2ccc3c(c2)C(=O)N(CC2CCCO2)C3=O)cc1 (stereo not given) | . | 7.9 | . | . | . | . | . | . | . | . | .
COc1ccc(NC(=O)C(c2ccc(C(F)(F)F)cc2)n2c(=O)c(-c3cc4ccccc4[nH]3)nc3ccccc32)cc1 (stereo not given) | . | 4.7 | . | . | . | . | . | . | . | . | .
Cc1ccc(N/C(N)=N/c2nc3c(c(=O)[nH]2)CCCC3)c(C)c1 | 7.7 | 18.3 | -6.7 | 31.1 | -3.7 | -1.5 | . | . | . | . | .
COc1ccc(-c2nsc3c(N4CCCC4)ncnc23)cc1 | 52.8* | 80.8* | -26.4 | 5.2 | -55.0* | 29.5* | 25.5 | 5.0 | -73.6 | 60.4* | 41.5*
CCc1ccc(OC(=O)Nc2ccccc2)cc1 | . | 6.6 | . | . | 24.0 | -2.9 | . | . | . | . | .
O=C(NCc1cccc(Cl)c1)c1cccc2c(-c3cccnc3)coc12 | . | 9.1 | . | . | . | . | . | . | . | . | .
Cc1ccc(OCC(O)CNC2CCCC2)c(C)c1 (stereo not given) | . | 7.5 | . | . | -1.1 | -1.7 | . | . | . | . | .
Cc1cc(C)c(C#N)c(SCc2nnc(-c3ccccc3)o2)n1 | 66.6* | 69.2* | 12.3 | 72.3* | -85.4* | 67.1* | 12.5 | -3.2 | -85.7 | 58.0* | 33.1*
Cc1ccc2nc(NC(=O)CSCC(=O)OCC(=O)c3ccccc3)sc2c1 | 50.9* | 6.4 | 13.3 | 5.7 | -66.6* | 65.6* | 56.6* | 23.4* | 24.3* | 78.5* | -9.8
N/C(=N\OC(=O)c1ccc2c(c1)OCO2)c1cccc(Br)c1 | -1.0 | 0.3 | -70.8 | 7.4 | -0.4 | -3.7 | . | . | . | . | .
CN(C)c1ccc(/C=c2\sc3n(c2=O)CCCN=3)cc1 | 63.9* | 62.0* | -54.7 | 28.7 | -5.4 | 18.2* | 10.6 | -20.5 | -179.0 | 65.3* | 51.7*
CCC1(CC)SC(N)=NC1=O | . | 3.5 | . | . | . | . | . | . | . | . | .
CC[n+]1c(C)sc2c3ccsc3ccc21 | -10.9 | 3.8 | 4.7 | 30.3 | 0.4 | 4.8 | . | . | . | . | .
N#Cc1ccc(NC(=S)NC(=O)C2CC2)cc1 | . | 12.6 | . | . | . | . | . | . | . | . | .
COc1cc(C(=O)OCC(=O)c2c[nH]c3ccccc23)ccc1OCC(=O)N1CCOCC1 | -12.5 | -15.5 | 2.0 | -1.9 | 2.9 | -1.0 | . | . | . | . | .
Cn1c2ccccc2c(=O)c2cc(C#Cc3cccc(N)c3)ccc21 | . | -5.3 | . | . | . | . | . | . | . | . | .
